Screening results deposited in PubChem BioAssay by Sanford-Burnham Center for Chemical Genomics.
eIF4H FP inh: inhibitors of RNA binding by human eIF4H; actives 0.94% (n = 290,000); inhibition, % at 35 µM; eIF4H fluorescence polarization binding assay; AID 2012; Q15056;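 note: calls also rest on retests at 20 µM and on dose response follow-up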
PABP polyA inh: PABP-poly(A) binding inhibition; AID 2014; actives 1% (n = 290,000); PABP-poly(A) RNA binding, fluorescence polarization; calls only at 35 µM; P11940;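 note: calls also rest on retests at 20 µM and on dose response follow-up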
APOBEC3G inh: blocks human APOBEC3G single-stranded DNA deamination. Q9HC16. recombinant A3G, ssDNA deamination FAM/TAMRA fluorescence. inhibition, % at 20 µM. actives 0.28% (n = 330,000). AID 493012;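 active = inhibition of at least 40% at 20 µM, with no more than 30% in the related APOBEC3A deaminase screen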;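 note: plate controls were DMSO wells with A3G for no effect and wells lacking A3G enzyme for full effect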
Target sequence (Q9HC16 whole entry, looked up): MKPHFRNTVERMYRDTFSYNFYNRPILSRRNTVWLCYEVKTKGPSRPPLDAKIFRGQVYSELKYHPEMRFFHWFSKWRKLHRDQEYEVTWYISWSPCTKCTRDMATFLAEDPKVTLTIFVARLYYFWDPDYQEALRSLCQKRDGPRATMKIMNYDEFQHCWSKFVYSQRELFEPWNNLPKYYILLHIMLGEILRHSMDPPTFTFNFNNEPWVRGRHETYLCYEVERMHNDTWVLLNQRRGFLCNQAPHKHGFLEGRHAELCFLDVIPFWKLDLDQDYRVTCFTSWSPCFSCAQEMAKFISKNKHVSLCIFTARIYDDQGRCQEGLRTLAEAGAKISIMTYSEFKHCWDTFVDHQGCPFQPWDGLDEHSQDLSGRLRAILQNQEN
PABP1 MLLE inh: blocks PAM2 peptide binding to the PABP1 MLLE domain; inhibition, % at 20 µM; P11940; GST-MLLE / FITC-PAM2 fluorescence polarization; actives 0.36% (n = 360,000); in the data active = inhibition above about 35%, passing the limit was not always enough;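 note: plate controls were DMSO wells with GST-MLLE for no effect and wells lacking GST-MLLE protein for full effect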
PHOSPHO1 block: inhibitors of human PHOSPHO1 phosphatase | Q8TCT1 | recombinant PHOSPHO1, absorbance phosphatase assay | inhibition, % at 13.3 µM | actives 1.1% (n = 290,000) | AID 1565; in the data active = inhibition above about 60%
A3A deaminase: human APOBEC3A DNA deaminase inhibition | actives 0.41% (n = 330,000) | P31941 | recombinant A3A, FAM/TAMRA ssDNA deamination fluorescence | inhibition, % at 20 µM;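 active = at least 40% inhibition at 20 µM here, with at most 30% in a related deaminase screen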;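 note: plate controls were A3A with DMSO for no effect and wells lacking A3A enzyme for full effect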
APOBEC3G confirm: confirmation of human APOBEC3G DNA deaminase inhibitors; inhibition, % at 20 µM; recombinant A3G ssDNA deaminase, UDG/FAM-TAMRA fluorescence; actives 72% (n = 890); shares compounds with APOBEC3G inh; AID 493152;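 active = inhibition reaching a set limit in any replicate at 20 µM, the limit being 80% of the first screen's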
UDG A3G counter: E. coli UDG inhibition in APOBEC3G counter-screen; shares compounds with APOBEC3G inh; UDG counterscreen, FAM/TAMRA oligo fluorescence; inhibition, % at 20 µM; 710 tested, under 10 active;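 active = compounds giving 40% or more inhibition at 20 µM in any one of the three replicates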;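 note: plate controls were DMSO wells with UDG and oligo for no effect and DMSO wells lacking both for full effect; inhibitors lower the FAM signal released by uracil excision and alkaline cleavage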
Numbers without * were called inactive; i = inactive; ? = inconclusive; · = no result shown; + = active, no number. Compounds with a hit are over-represented: about 2.6% of the library has one in this group of screens. Unless noted, the rule behind the calls is not given here.

SMILES	eIF4H FP inh	PABP polyA inh	APOBEC3G inh	PABP1 MLLE inh	PHOSPHO1 block	A3A deaminase	APOBEC3G confirm	UDG A3G counter
Cc1cc(-c2csc(N)n2)c(C)n1CCC(C)C	?	?	40*	27	102*	6	13	·
C/C(CC(=O)N1CCN(C=O)CC1)=N\NC(=O)c1ccc([N+](=O)[O-])cc1	-10	i	-5	1	1	-2	·	·
COc1ccc(CCN(C)C(=O)CSc2nnc(C3CC3)n2N)cc1OC	·	·	-11	-8	·	-1	·	·
O=C(CSc1ncn(-c2ccccc2)n1)Nc1nncs1	-2	i	-8	0	43	-1	·	·
CC(C)C(C(=O)Nc1nccs1)c1ccccc1 (centres undefined)	9	i	48*	14	3	3	0	·
O=c1c2ccccc2n2c(=S)[nH]nc2n1-c1ccccc1	-12	i	58*	-21	43	-6	69*	-2
COCCCNC(=S)NNC(=S)Nc1ccc(F)cc1F	-1	i	55*	35	83*	-1	86*	-8
Cc1ccc(NNC(=O)c2ccno2)cc1C	-13	i	42*	5	21	-4	39*	-3
CCCCNC(=O)/C(=C/c1ccco1)NC(=O)c1ccco1	-15	i	-7	6	19	-3	·	·
CN(C)/C=C/C(=O)c1ccc(F)cc1F	-1	i	-8	1	-3	-3	·	·
Cc1cc(S(=O)(=O)N(Cc2ccccn2)Cc2ccco2)ccc1-n1cnnn1	3	i	50*	17	9	2	1	·
S=c1nc[nH]c2c1[nH]c1ccccc12	-4	i	48*	18	55	-4	71*	-1
Cc1ccc(/C=N/NC(=O)c2ccc(Br)o2)s1	-12	i	59*	1	-2	-1	-3	2
O=C(NCc1ccc2c(c1)OCO2)C1CC(=O)N(C2CCCCCCC2)C1 (centres undefined)	12	i	-1	-2	48	1	·	·
COc1cc(C(=O)NCC(=O)N2CCN(S(=O)(=O)c3cc(C)ccc3C)CC2)cc(OC)c1OC	1	i	-4	-1	41	4	·	·
Cc1cc(O)c(/C=N/Nc2ccc(Cl)cc2)c(=O)o1	5	i	32	-3	-106	6	·	·
OC1(c2nc3ccccc3[nH]2)CCCCC1	·	·	-7	-8	·	0	·	·
COc1ccc(NC(=O)c2cc3ccccc3o2)cc1OC	0	i	-10	-3	·	-2	·	·
COc1ccccc1-n1c(-c2ccccc2)n[nH]c1=S	3	i	68*	11	-76	3	58*	-4
COC(=O)C1=C(C)Nc2ccc(C)cc2S1	4	i	-11	32	38	-2	·	·
Cc1cc(C)cc(C(O)c2ncc(-c3cccc(C(F)(F)F)c3)[nH]2)c1 (centres undefined)	·	·	·	-12	·	·	·	·
COc1ccc(NS(=O)(=O)c2ccc(N3CC(O)=C(c4ccccc4)C3=N)cc2)cc1	4	i	1	-23	32	5	·	·
Cc1nc(SCc2ccc(O)c([N+](=O)[O-])c2)c([N+](=O)[O-])[nH]1	-6	i	63*	17	51	0	58*	-2
Cc1ccc(N2C(=O)[C@@H]3C(c4cccnc4)=NO[C@@H]3C2=O)cc1	0	i	57*	7	37	-1	1	-3
Cc1csc(Nc2ccccc2C(F)(F)F)n1	2	i	-7	2	-13	-5	·	·
SMILES	eIF4H FP inh	PABP polyA inh	APOBEC3G inh	PABP1 MLLE inh	PHOSPHO1 block	A3A deaminase	APOBEC3G confirm	UDG A3G counter
Nc1ccccc1SSc1ccccc1N	-5	i	82*	18	-74	1	63*	1
N#Cc1cc(-c2ccccc2)[nH]c1-c1nccc2ccccc12	-8	i	41*	-4	-5	2	1	·
CC(=O)Nc1sc2c(c1C#N)CC(C)(C)NC2(C)C	-5	i	-5	6	-16	0	·	·
Cc1ccccc1NC(=O)CCS(=O)(=O)c1ccc(Br)cc1	10	i	-2	0	9	2	·	·
O=C(Nc1ccc(S(=O)(=O)NCc2ccccc2)cc1)c1ccc(Br)o1	-6	i	-6	5	-4	-3	·	·
C/C(=N/NC(=O)CNC(=O)c1ccncc1)c1ccco1	-3	i	-3	-3	24	-2	·	·
COc1cc2c(cc1NC(=O)COC(=O)C(CCSC)NC(=O)c1ccccc1Cl)oc1ccccc12 (centres undefined)	2	i	1	-1	3	-1	·	·
CCc1c(C)sc(NC(=O)Cn2nc(C)c([N+](=O)[O-])c2C)c1C(N)=O	-3	i	52*	21	-7	0	24*	-4
COc1cc(C(=S)N2CCN(C(c3ccccc3)c3ccccc3)CC2)cc(OC)c1O	-11	i	43*	36	·	-5	18	2
COc1ccc(Cl)cc1NC(=O)c1ccccc1C	2	i	41*	-7	1	1	2	·
CC1(C)Cc2ccccc2-c2n[nH]c(=S)n21	-2	i	56*	21	96*	-8	90*	-4
O=C1C(=O)N(CCO)C(c2ccc(Br)cc2)/C1=C(\O)c1ccccc1 (centres undefined)	-10	i	45*	1	19	-7	-59	-2
CN(C)CCNc1ncnc2c1sc1nc(-c3ccccc3)c3c(c12)CCCC3	-16	i	-2	-32	20	-3	·	·
CCCn1c(=O)c2ccccc2n2c(=S)[nH]nc12	-7	i	53*	-31	-60	-9	69*	2
COC(=O)c1ccc(CN2C(=O)c3ccccc3S2(=O)=O)cc1	-4	i	-7	11	-33	1	·	·
S=c1nc(-c2ccco2)[nH][nH]1	-5	i	81*	25	98*	-2	94*	-4
Cc1n[nH]c(=O)c2c(NC(=O)CSc3ccccc3Cl)oc(C)c12	·	·	-8	25	·	-4	·	·
Cc1nn(C(=O)N2CCOCC2)c(C)c1C	-8	i	62*	8	14	3	3	·
COC(CN1CCc2c(C)nc3c(C#N)cnn3c21)OC	0	i	-7	-2	24	1	·	·
CCN(CC)C(=O)CSc1nc2c(sc(=S)n2-c2ccccc2)c(=O)n1-c1ccc(OC)cc1OC	-1	i	53*	39	-81	1	56*	-4
